Data from PubChem BioAssay AID652015 (National Center for Advancing Translational Sciences (NCATS), 2013).
Results filed as inconclusive are left out. Entries that show only a call come without a potency. The source made the active and inactive calls. The call rests on the fitted dose curve; in most records, active means well fitted inhibition curve with a large enough effect; inconclusive means small, poorly fitted or top-dose-only effect; inactive means no such curve, though single readings can be large or run the other way.

These compounds were tested against Coelenterazine h 2-monooxygenase (Renilla reniformis) (UniProt P27652) (assay: qHTS Assay for Inhibitors of Sea Pansy Luciferase from the GSK Published Protein Kinase Inhibitor Set). Details: purified Renilla luciferase, luminescence; series mostly up to 57.5 µM.
Coelenterazine h 2-monooxygenase (Renilla reniformis), sequence (P27652 whole entry, looked up): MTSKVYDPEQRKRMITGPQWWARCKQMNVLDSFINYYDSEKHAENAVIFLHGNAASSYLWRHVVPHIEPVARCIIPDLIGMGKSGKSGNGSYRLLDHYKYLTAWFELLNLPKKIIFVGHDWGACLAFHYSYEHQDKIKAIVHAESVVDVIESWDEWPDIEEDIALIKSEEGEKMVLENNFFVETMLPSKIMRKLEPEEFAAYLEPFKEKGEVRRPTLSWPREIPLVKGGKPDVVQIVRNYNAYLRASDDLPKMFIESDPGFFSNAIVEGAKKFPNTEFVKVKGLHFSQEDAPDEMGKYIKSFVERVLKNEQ
Procedure, shortened: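 qHTS (roughly 60 uM down to 300 pM) against 1 nM Renilla luciferase, substrate coelenterazine h 5 uM, Tris acetate pH 7.5 buffer with NaCl, Tween-20 and BSA. Luminescence measured after an average 2 min incubation.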

**Q.** How did the Potency turn out when ON=C1CCc2cc(-c3nc(C4CCNCC4)[nH]c3-c3ccncc3)ccc21 was run?
**A.** Its Potency is “inactive”.

**Q.** How did the Potency turn out when COc1ccccc1Oc1nccc(-c2c(-c3ccc(F)cc3)ncn2C2CCNCC2)n1 was run?
**A.** The Potency was “inactive”.

**Q.** Which Potency does the source give for CN1CCC(n2cnc(-c3ccc(F)cc3)c2-c2ccnc(N)n2)CC1 here?
**A.** Its Potency is “inactive”.

**Q.** With CS(=O)(=O)CCNCc1ccc(-c2ccc3ncnc(Nc4ccc(OCc5ccccc5)c(C(F)(F)F)c4)c3c2)o1 as the compound, how does the Potency read?
**A.** The Potency was “inactive”.

**Q.** For Cc1ccc(NC(=O)CC2CC2)cc1-c1ccc(C(=O)NCC2CC2)cc1, which Potency is on record?
**A.** Its Potency is “inactive”.

**Q.** COc1ccccc1Nc1ncc(-c2ccccc2)o1 was tested. Which Potency did it give?
**A.** The Potency was “inactive”.

**Q.** For O=C1NC(=O)C(c2ccccc2)=C1Nc1ccccc1, which Potency is on record?
**A.** The Potency was “inactive”.

**Q.** How did the Potency turn out when COc1ccc(-c2oc3ncnc(N)c3c2-c2ccc(NC(=O)Nc3cc(C(F)(F)F)ccc3F)cc2)cc1 was run?
**A.** The Potency was “inactive”.

**Q.** Which Potency does the source give for COc1cc2ncn(-c3cc(OCc4ccccc4C(F)(F)F)c(C(N)=O)s3)c2cc1OC here?
**A.** The Potency was “inactive”.

**Q.** With COC(=O)Nc1nc2ccc(Oc3ccc(NC(=O)Nc4cccc(Cl)c4)cc3)cc2[nH]1 as the compound, how does the Potency read?
**A.** Its Potency is “inactive”.

**Q.** NC(=O)c1cc(-c2ccc(F)cc2)cc(-c2ccncc2)c1N was tested. Which Potency did it give?
**A.** The Potency was “inactive”.

**Q.** For Nc1nccc(C#Cc2cncnc2Nc2ccc(OCc3cccc(F)c3)c(Cl)c2)n1, which Potency is on record?
**A.** Its Potency is “inactive”.

**Q.** CC(C)(C)c1ccc(Oc2nccc(-c3c(-c4ccc(F)cc4)ncn3C3CCNCC3)n2)cc1 was tested. Which Potency did it give?
**A.** Its Potency is “inactive”.

**Q.** With COc1cccc(-n2ncc3c(NN=Cc4ccc(C)cc4)ncnc32)c1 as the compound, how does the Potency read?
**A.** The Potency was “inactive”.

**Q.** For CC(Oc1cc(-n2cnc3ccc(OCC(O)CO)cc32)sc1C(N)=O)c1ccccc1Cl (centres undefined), which Potency is on record?
**A.** The Potency was “inactive”.

**Q.** For CN(C)CCCNc1nccc(-c2c(-c3ccc(F)cc3)nn3cc(C(F)(F)F)ccc23)n1, which Potency is on record?
**A.** Its Potency is “inactive”.

**Q.** For Fc1ccc(-c2nc3n(c2-c2ccncc2)CCS3)cc1, which Potency is on record?
**A.** Its Potency is “inactive”.

**Q.** With COc1ccc2cc(-c3c(-c4ccncc4)nc(-c4ccc(S(C)=O)cc4)n3C)ccc2c1 (centres undefined) as the compound, how does the Potency read?
**A.** Its Potency is “inactive”.

**Q.** How did the Potency turn out when CC1=C(C(=O)Nc2cc(Cl)c3[nH]ncc3c2)C(c2ccc(C(F)(F)F)cc2)CC(=O)N1 (centres undefined) was run?
**A.** Its Potency is “inactive”.

**Q.** With COc1ccc2ncn(-c3cc(OC(C)c4ccccc4Cl)c(C(N)=O)s3)c2c1 (centres undefined) as the compound, how does the Potency read?
**A.** The Potency was “inactive”.

**Q.** For Cc1nnc(-c2ccc(C)c(-c3ccc(C(=O)Nc4cccc(C#N)c4)cc3)c2)o1, which Potency is on record?
**A.** The Potency was “inactive”.

**Q.** How did the Potency turn out when CN1CCN(C(=O)c2ccc(NC(=O)Nc3ccc(N(C)c4ccnc(Nc5ccc(CS(C)(=O)=O)cc5)n4)cc3)cc2)CC1 was run?
**A.** Its Potency is “inactive”.

**Q.** With CS(=O)(=O)Nc1cccc(-c2ccc3c(NC(=O)C4CC4)n[nH]c3c2)c1 as the compound, how does the Potency read?
**A.** The Potency was “inactive”.

**Q.** COc1cc(Nc2ncc3c(C)nc(-c4cccc(C(F)(F)F)c4)n3n2)cc(OC)c1OC was tested. Which Potency did it give?
**A.** Its Potency is “inactive”.

**Q.** With CC1=C(C(=O)Nc2ccc3[nH]ncc3c2)C(c2ccc3ccccc3c2)CC(=O)N1 (centres undefined) as the compound, how does the Potency read?
**A.** The Potency was “inactive”.

**Q.** With N#Cc1cccc(Nc2nccc(-c3cnn4ncccc34)n2)c1 as the compound, how does the Potency read?
**A.** The Potency was “inactive”.

**Q.** With O=C(Nc1ccc(Oc2ccc3nc(NC(=O)c4ccco4)[nH]c3c2)cc1)Nc1cc(C(F)(F)F)ccc1F as the compound, how does the Potency read?
**A.** Its Potency is “inactive”.

**Q.** Cc1cccc(-c2[nH]ncc2-c2ccc3ncccc3n2)n1 was tested. Which Potency did it give?
**A.** Its Potency is “inactive”.

**Q.** Which Potency does the source give for NC(=O)c1sc(-n2cnc3cc(C(F)(F)F)ccc32)cc1OCc1ccccc1Br here?
**A.** The Potency was “inactive”.

**Q.** CCS(=O)(=O)c1ccc(OC)c(Nc2ncc(-c3cccc(F)c3)o2)c1 was tested. Which Potency did it give?
**A.** The Potency was “inactive”.

**Q.** Which Potency does the source give for CCS(=O)(=O)c1ccc(OC)c(Nc2ncc(-c3cccc(-c4ccccc4F)c3)o2)c1 here?
**A.** The Potency was “inactive”.

**Q.** With Cc1ccc2c(-c3ccnc(Nc4ccccc4)n3)c(-c3ccc(F)cc3)nn2n1 as the compound, how does the Potency read?
**A.** Its Potency is “inactive”.

**Q.** CNC(=O)c1sc(-n2cnc3cc(OC)c(OC)cc32)cc1OCc1ccccc1C(F)(F)F was tested. Which Potency did it give?
**A.** Its Potency is “inactive”.

**Q.** CNC(=O)c1cncc(C=Cc2c(C)cccc2C)c1 was tested. Which Potency did it give?
**A.** Its Potency is “inactive”.

**Q.** Cc1ccc(Nc2ccnc(Nc3cccc(C(N)=O)c3)n2)cc1O was tested. Which Potency did it give?
**A.** The Potency was “inactive”.

**Q.** How did the Potency turn out when COc1cccc(-n2nc(C)c3c(NN=C(C)c4ccncc4)ncnc32)c1 was run?
**A.** The Potency was “inactive”.

**Q.** Which Potency does the source give for CC1=C(C(=O)Nc2ccc3[nH]ncc3c2)C(c2ccc(F)cc2)NC(=O)N1 (centres undefined) here?
**A.** Its Potency is “inactive”.

**Q.** Which Potency does the source give for Fc1ccc(-c2ncn(C3CCNCC3)c2-c2ccnc(Oc3ccc(F)c(F)c3)n2)cc1 here?
**A.** The Potency was “inactive”.

**Q.** With CCn1c(-c2nonc2N)nc2cncc(C(=O)N3CCNCC3)c21 as the compound, how does the Potency read?
**A.** The Potency was “inactive”.
